From publication PMC4336329 (PLoS ONE, 2015)
Hit rate of the full screen: of about 310,000 compounds, about 14,000 (4.5%) showed an effect of 50% or more. The effect is printed as a negative number. This excerpt belongs to a sample that is enriched for strong results.

molecular target: human ether-à-go-go-related gene (hERG) potassium channel (human, UniProt Q12809); experiment: primary screen, population patch clamp on CHO cells stably expressing hERG; higher = less effect of the substance
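Also: peak tail current of the secondary pulse compared with the same well before compound.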

human ether-à-go-go-related gene (hERG) potassium channel, sequence (Q12809 whole entry, looked up): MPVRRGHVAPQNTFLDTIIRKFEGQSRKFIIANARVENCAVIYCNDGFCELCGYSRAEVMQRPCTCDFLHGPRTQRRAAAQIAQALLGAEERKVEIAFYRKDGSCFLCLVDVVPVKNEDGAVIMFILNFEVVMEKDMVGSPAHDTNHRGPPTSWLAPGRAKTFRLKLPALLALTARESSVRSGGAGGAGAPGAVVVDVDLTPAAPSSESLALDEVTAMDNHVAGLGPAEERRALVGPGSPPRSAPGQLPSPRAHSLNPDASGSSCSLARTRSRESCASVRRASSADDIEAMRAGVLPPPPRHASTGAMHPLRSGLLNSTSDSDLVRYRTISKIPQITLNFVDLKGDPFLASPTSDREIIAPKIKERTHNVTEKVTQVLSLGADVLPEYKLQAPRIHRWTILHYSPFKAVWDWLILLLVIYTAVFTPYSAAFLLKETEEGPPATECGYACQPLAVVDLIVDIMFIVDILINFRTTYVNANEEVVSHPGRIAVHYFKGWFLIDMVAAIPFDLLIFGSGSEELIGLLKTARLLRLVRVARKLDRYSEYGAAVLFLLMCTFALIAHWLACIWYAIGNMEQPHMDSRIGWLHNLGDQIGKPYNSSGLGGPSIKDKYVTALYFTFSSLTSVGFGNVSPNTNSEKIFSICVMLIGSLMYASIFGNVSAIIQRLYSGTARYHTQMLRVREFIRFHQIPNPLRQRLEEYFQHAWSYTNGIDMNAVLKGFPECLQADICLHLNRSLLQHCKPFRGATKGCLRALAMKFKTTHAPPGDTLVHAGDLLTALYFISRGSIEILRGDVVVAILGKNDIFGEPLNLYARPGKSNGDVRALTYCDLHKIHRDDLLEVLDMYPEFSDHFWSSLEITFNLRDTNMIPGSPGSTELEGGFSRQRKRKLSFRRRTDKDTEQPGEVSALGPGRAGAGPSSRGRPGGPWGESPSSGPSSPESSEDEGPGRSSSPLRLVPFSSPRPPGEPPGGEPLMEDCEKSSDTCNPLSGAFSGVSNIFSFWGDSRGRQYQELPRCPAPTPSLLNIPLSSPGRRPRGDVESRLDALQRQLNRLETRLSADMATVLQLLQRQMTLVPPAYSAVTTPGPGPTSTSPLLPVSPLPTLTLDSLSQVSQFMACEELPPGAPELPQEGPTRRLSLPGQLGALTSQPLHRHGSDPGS

SMILES	hERG current change (%, negative = inhibition) at 10uM [%]
COc1ccc(/C=C/C(=O)N2CC(C)OC(C)C2)cc1OC (stereo not drawn)	-11
O=C(Nc1ccccc1)N1CCN(c2ccc(F)cc2)CC1	-7.74
O=C(Nc1cccc(Cl)c1)c1nc[nH]c1C(=O)N1CCN(c2ccccc2)CC1	8.06
CCN(Cc1ccccc1)S(=O)(=O)c1cc(C(=O)O)ccc1OC	14.1
COc1cc(OC)c(NC(=O)c2csc(C)c2)cc1Cl	14.2
O=C(Nc1cc(S(=O)(=O)N2CCOCC2)ccc1N1CCOCC1)c1ccc(S(=O)(=O)N2CCCCC2)cc1	-1.72
COc1cc(CN2CCC(n3nccc3NC(=O)C3CCOC3)CC2)ccc1F (stereo not drawn)	-6.78
CCc1cccc(OCCCCN(CC)CC)c1	-37.9
Fc1ccc(CSc2ccc3nnc(-c4ccccn4)n3n2)cc1	-87.6
CCCc1ccc(OCC(=O)Nc2cc(S(=O)(=O)CC)ccc2O)cc1	-58.1
COCCn1c(SCC(=O)OCc2ccccc2)nc2c1c(=O)[nH]c(=O)n2C	-25.6
Cc1nc(N)nc(Nc2ccc(Cl)cc2)c1Br	-7.99
N=c1c(C(=O)NCc2ccco2)cc2c(=O)n3ccccc3nc2n1CC1CCCO1 (stereo not drawn)	-76
COc1ccc(OCC(=O)Nc2cccc(-c3nc4ccccc4[nH]3)c2)cc1	-55.9
O=C(COc1ccc(-c2ccccc2)cc1)NNC(=O)Nc1ccccc1	-2.73
Cc1ccc(N2CC(C(=O)Nc3ccc(S(=O)(=O)N4CCCC4)cc3)CC2=O)cc1 (stereo not drawn)	-8.07
CN(C)C/C=C(\c1ccc(Br)cc1)c1cccnc1.Cl.O	-63.7
CC(C)(C)c1csc(CS(=O)(=O)c2ccccn2)n1	-6.8
COC(=O)c1oc2ccc(Br)cc2c1NC(=O)CCCN1C(=O)c2ccccc2C1=O	17.1
COc1ccc(C(=O)NCC(=O)OCC(=O)NC(=O)c2ccc(C(C)(C)C)cc2)cc1OC	-23.7
CCCSc1nsc(NC(=O)C(c2ccccc2)c2ccccc2)n1	19.3
CCC(Oc1ccccc1)C(=O)Nc1ccccc1C(=O)N1CCN(C)CC1 (stereo not drawn)	0.0528
O=C(NC1CCCC1)C(c1cccs1)N(C(=O)c1ccco1)c1ccc2c(c1)OCO2 (stereo not drawn)	-33.5
CN1CCN(C(=O)c2ccccc2Nc2ccc(SC(F)F)cc2)CC1.Cl	-26
COc1cccc(CN(C)CC(=O)Nc2c(C)cccc2C(C)C)c1	-12.2
CC1CCCN(CCCNC(=O)c2cc3c(s2)-c2ccccc2OC3)C1 (stereo not drawn)	-76.4
Cc1noc(/C=C/N(C)C)c1S(=O)(=O)N1CCCC(C(=O)NC2CCCCC2C)C1 (stereo not drawn)	-25.5
